# Data as given in PubChem BioAssay (NCATS).
# Inconclusive results are not listed. Values without a mark were called inactive. The source made the active and inactive calls. Unless noted, the call rests on the fitted dose curve; in most records, active means well fitted inhibition curve with a large enough effect; inconclusive means small, poorly fitted or top-dose-only effect, or effect the other way; inactive means no such curve, though single readings can be large or run the other way.
# Test: Validation screen for inhibitors of Lassa infection (AID 463096; calls by dose curve)
# Details: Lassa virus infection, cell-based; series mostly up to 46.1 µM; activity change, negative = inhibition: at the top concentration
# On the % scale 0 is the no-effect control and ±100 the full control effect.
row,Structure (SMILES),"activity change, negative = inhibition [%]"
1,C[C@]12CC[C@H](O)CC1=CCC1C2CC[C@]2(C)C(=O)CC[C@@H]12 (stereo partly specified),-23.8
2,CCCN1CCc2cccc3c2C1Cc1ccc(O)c(O)c1-3 (stereo unspecified),-14.5
3,CC(C)C[C@H]1C(=O)N2CCCC2[C@]2(O)O[C@](NC(=O)[C@@H]3C=C4c5cccc6[nH]c(Br)c(c56)C[C@H]4N(C)C3)(C(C)C)C(=O)N12 (stereo partly specified),-49.1

# Test: Quantitative high throughput screen for delayed death inhibitors of the malarial parasite plastid, 96 hour incubation (AID 488745); further: nearly all actives have a fitted effect of over 70% in size; further: potency means the concentration at half of the fitted maximal effect
# Details: Plasmodium falciparum growth; series mostly up to 28.7 µM; activity change, negative = inhibition: at the top concentration
# Outline: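 Two-generation (96 h) exposure of luciferase-reporter P. falciparum in erythrocytes, 2% hematocrit, 0.1% parasitemia final, 37 C, 5% CO2, RPMI 1640 with 0.5% Albumax. Growth inhibition scored by reduced luminescence.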
Structure (SMILES),Potency,"activity change, negative = inhibition [%]"
CC(C)[C@@]1(NC(=O)[C@@H]2C[C@@H]3c4cccc5[nH]cc(c45)C[C@H]3N(C)C2)O[C@@]2(O)C3CCCN3C(=O)[C@H](Cc3ccccc3)N2C1=O (stereo partly specified),1470 nM (active),
C[C@]12CC[C@H](O)CC1=CCC1C2CC[C@]2(C)C(=O)CC[C@@H]12 (stereo partly specified),,-16
CCCN1CCc2cccc3c2C1Cc1ccc(O)c(O)c1-3 (stereo unspecified),2940 nM (active),
